According to PubChem BioAssay (Tox21):
Results filed as inconclusive are left out. Calls of active or inactive are those of the source. Unless noted, calls follow the shape of the full dose curve.

Legend:
[1] = Nuclear factor erythroid 2-related factor 2/antioxidant responsive element (Nrf2/ARE) small molecule agonists: qHTS cell viability counter screen in human keratinocytes (AID 1919968; active = well fitted curve in the direction sought with a large enough effect in the repeat runs; an effect the other way counts as inactive or inconclusive; also: nearly all actives have a fitted effect of over 55% in size)
Summary of the method: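 KeratinoSens cells (HaCaT keratinocytes stably carrying an ARE-luciferase reporter) were seeded at 1,500 cells/well and rested 5 h at 37 C/5% CO2. They were then exposed to compounds in DMSO for 23 h. Viability was read by CellTiter-Fluor fluorescence after 1 h.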

[2] = molecular target: Gonadotropin-releasing hormone receptor (Homo sapiens) (UniProt P30968); experiment: Human gonadotropin-releasing hormone receptor (GnRHR) small molecule agonists, calcium flux assay in GnRHR-HEK293 cells (AID 1920063); also: nearly all actives have a fitted effect of over 35% in size
Chain of Gonadotropin-releasing hormone receptor (Homo sapiens) (P30968 whole entry, looked up): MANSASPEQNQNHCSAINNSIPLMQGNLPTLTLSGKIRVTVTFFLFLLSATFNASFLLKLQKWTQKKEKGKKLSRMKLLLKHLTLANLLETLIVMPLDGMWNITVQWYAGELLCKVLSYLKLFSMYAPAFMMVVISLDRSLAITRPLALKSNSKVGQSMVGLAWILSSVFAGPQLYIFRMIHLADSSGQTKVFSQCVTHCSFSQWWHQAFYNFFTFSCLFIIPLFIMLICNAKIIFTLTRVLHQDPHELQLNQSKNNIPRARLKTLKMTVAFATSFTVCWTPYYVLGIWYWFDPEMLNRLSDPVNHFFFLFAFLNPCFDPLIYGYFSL
Summary of the method: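 HEK293 cells stably expressing human GnRHR were plated 18 h at 37 °C, loaded with calcium dye 1 h at 37 °C, then given compound in agonist mode; fluorescence (Ex/Em 480/540) read kinetically for 3 min at 1 s intervals.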

[3] = molecular target: KiSS-1 receptor (Homo sapiens) (UniProt Q969F8); experiment: Human kisspeptin (KISS1R) small molecule agonists, calcium flux assay in KISS1R-HEK293 cells (AID 1920064; active = well fitted curve in the direction sought with a large enough effect in the repeat runs; an effect the other way counts as inactive or inconclusive)
Chain of KiSS-1 receptor (Homo sapiens) (Q969F8 whole entry, looked up): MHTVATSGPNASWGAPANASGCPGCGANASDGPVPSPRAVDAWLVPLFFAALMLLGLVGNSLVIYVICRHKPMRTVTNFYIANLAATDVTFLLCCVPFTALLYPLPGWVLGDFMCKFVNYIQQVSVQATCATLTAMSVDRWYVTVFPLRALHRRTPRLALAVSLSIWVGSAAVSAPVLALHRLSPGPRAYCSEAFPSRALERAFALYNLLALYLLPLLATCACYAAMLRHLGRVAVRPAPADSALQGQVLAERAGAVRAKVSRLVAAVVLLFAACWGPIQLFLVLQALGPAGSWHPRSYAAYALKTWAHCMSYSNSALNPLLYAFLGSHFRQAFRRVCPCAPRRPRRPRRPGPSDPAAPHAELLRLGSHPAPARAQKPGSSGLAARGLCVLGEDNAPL
Summary of the method: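 HEK293 cells stably expressing human KISS1R were plated 18 h at 37 °C, loaded with calcium dye for 1 h at 37 °C, then given compound by pin tool. Fluorescence (Ex/Em 480/540) was read kinetically for 3 min.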

[4] = G protein-coupled receptor (GPCR) small molecule agonists, calcium flux assay: HEK293 wild type cell line counter screen (AID 1920065)
Summary of the method: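 Cells were plated and cultured 18 h at 37 C/5% CO2, then loaded with calcium dye for 1 h at 37 C. Compounds in DMSO were pin-transferred in agonist mode, and fluorescence (Ex/Em 480/540) was read kinetically for 3 min at 1 s intervals.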

[5] = p53 small molecule agonists, cell-based qHTS assay with human liver microsomes (AID 1963577);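 also: p53 response element beta-lactamase reporter cells with liver microsomes plus NADPH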
Summary of the method: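 HLM-supplemented p53RE-bla reporter assay: 16 h compound exposure at 37 C, microsomes and NADPH each 0.5 mg/mL final, read by fluorescence intensity.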

[6] = p53 small molecule agonists, cell-based qHTS assay with rat liver microsomes (AID 1963578)
Summary of the method: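 Quantitative HTS of the Tox21 10K library: p53RE-bla cells, rat liver microsomes plus NADPH at 0.5 mg/mL final each, 16 h at 37 C, beta-lactamase fluorescence detection.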

[7] = p53 small molecule agonists, cell-based qHTS assay with human liver microsomes: qHTS cell viability counter screen (AID 1963579); also: nearly all actives have a fitted effect of over 45% in size
Summary of the method: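 Viability of p53RE-bla cells is measured as CellTiter-Glo luminescence following a 16 h, 37 C incubation with compound, liver microsomes from human donors and NADPH.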

[8] = p53 small molecule agonists, cell-based qHTS assay with rat liver microsomes: qHTS cell viability counter screen (AID 1963580); also: nearly all actives have a fitted effect of over 45% in size
Summary of the method: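 Intracellular ATP, by CellTiter-Glo luminescence, defines viability. HCT-116 p53RE-bla cells, 4,000 per well, were compound-treated in the presence of rat liver microsomes and NADPH for 16 h at 37 C.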

[9] = p53 small molecule agonists, cell-based qHTS assay: qHTS cell viability counter screen (AID 1963581); also: nearly all actives have a fitted effect of over 45% in size
Summary of the method: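 p53RE-bla HCT-116 cells were exposed to compounds for 16 h at 37 C; after the beta-lactamase FRET read in the same wells, CellTiter-Glo was added and luminescence (intracellular ATP) read after 30 min at room temperature.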

[10] = p53 small molecule agonists, cell-based qHTS assay (AID 1963582; active = well fitted activation curve with a large enough effect in the signal ratio in the repeat runs, not every such curve was filed as active; the % refers to the signal ratio)
Summary of the method: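 p53RE-bla beta-lactamase reporter cells rested 5 h at 37 C/5% CO2, then received compounds in DMSO by pin transfer and were incubated 16 h at 37 C. LiveBLAzer B/G FRET substrate was loaded for 2 h at room temperature before fluorescence reading.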

[11] = molecular target: 5-hydroxytryptamine receptor 2A (Homo sapiens) (UniProt P28223); experiment: 5-hydroxytryptamine receptor 2A (HTR2A) small molecule antagonists, cell-based qHTS assay (AID 1963586); also: nearly all actives have a fitted effect of over 45% in size
Chain of 5-hydroxytryptamine receptor 2A (Homo sapiens) (P28223 whole entry, looked up): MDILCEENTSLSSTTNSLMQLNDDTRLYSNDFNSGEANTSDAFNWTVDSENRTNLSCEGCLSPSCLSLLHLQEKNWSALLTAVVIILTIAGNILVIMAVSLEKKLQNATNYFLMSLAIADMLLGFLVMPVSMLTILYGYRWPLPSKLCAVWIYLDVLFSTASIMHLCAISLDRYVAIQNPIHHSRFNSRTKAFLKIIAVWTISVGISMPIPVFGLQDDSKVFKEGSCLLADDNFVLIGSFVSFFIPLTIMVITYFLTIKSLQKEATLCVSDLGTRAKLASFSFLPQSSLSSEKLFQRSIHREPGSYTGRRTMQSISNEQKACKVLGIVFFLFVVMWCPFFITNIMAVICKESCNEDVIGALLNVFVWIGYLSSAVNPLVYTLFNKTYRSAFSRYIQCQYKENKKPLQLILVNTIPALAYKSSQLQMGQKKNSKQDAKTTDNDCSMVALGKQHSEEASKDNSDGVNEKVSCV
Summary of the method: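 Antagonist-mode intracellular calcium assay: DOI (4 nM) added after 5 min compound pre-incubation at room temperature to dye-loaded HTR2A-CHO cells. Fluorescence followed for 3 min, sampled every second.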

[12] = molecular target: 5-hydroxytryptamine receptor 2A (Homo sapiens) (UniProt P28223); experiment: 5-hydroxytryptamine receptor 2A (HTR2A) small molecule agonists, cell-based qHTS assay (AID 1963587); also: nearly all actives have a fitted effect of over 30% in size
Summary of the method: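 Kinetic calcium-flux fluorescence (2 min, 1 sec intervals) after compound addition in agonist mode. HTR2A-CHO cells were cultured 18 h, then dye-loaded 1 h at 37 C.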

[13] = molecular target: Muscarinic acetylcholine receptor M1 (Homo sapiens) (UniProt P11229); experiment: Cholinergic receptor muscarinic 1 (CHRM1) small molecule antagonists, cell-based qHTS assay (AID 1963588); also: nearly all actives have a fitted effect of over 40% in size
Chain of Muscarinic acetylcholine receptor M1 (Homo sapiens) (P11229 whole entry, looked up): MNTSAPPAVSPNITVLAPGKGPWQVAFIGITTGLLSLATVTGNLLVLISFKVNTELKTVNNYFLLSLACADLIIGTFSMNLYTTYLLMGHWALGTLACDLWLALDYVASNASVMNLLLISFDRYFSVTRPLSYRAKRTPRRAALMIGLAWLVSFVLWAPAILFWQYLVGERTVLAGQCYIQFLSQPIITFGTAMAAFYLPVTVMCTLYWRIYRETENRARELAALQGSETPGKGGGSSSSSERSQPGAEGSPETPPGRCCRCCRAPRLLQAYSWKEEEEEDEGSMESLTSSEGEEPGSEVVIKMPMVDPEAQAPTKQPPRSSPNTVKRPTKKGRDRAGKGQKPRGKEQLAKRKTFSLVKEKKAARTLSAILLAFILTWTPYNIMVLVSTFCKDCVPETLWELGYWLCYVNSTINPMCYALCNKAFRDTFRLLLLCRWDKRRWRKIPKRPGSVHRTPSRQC
Summary of the method: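 CHRM1-CHO calcium-flux assay, antagonist mode. Cells were seeded 18 h, dye-loaded 1 h at 37 C and given compound for 5 min at RT, then acetylcholine was added at 50nM. FDSS fluorescence was read 3 min; 15 concentrations, three runs.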

[14] = molecular target: Muscarinic acetylcholine receptor M1 (Homo sapiens) (UniProt P11229); experiment: Cholinergic receptor muscarinic 1 (CHRM1) small molecule agonists, cell-based qHTS assay (AID 1963589); also: nearly all actives have a fitted effect of over 35% in size
Summary of the method: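 CHO cells stably expressing human CHRM1, seeded 18 h at 37 C/5% CO2, dye-loaded 1 h at 37 C, then given compound in agonist mode; intracellular calcium fluorescence read kinetically at 1 s intervals. Fifteen concentrations, three independent runs.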

[15] = cAMP Responsive Elements (CRE) small molecule agonists, cell-based qHTS assay (AID 1963590)
Summary of the method: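 CRE-bla HEK 293T cells in DMEM with 10% dialyzed FBS, NEAA, pyruvate and 25 mM HEPES were plated 18 h at 37 C/5% CO2, then exposed to compounds in DMSO for 3 h before LiveBLAzer B/G FRET substrate addition.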

[16] = cAMP Responsive Elements (CRE) small molecule antagonists, cell-based qHTS assay (AID 1963591; active = well fitted inhibition curve with a large enough effect in the signal ratio in the repeat runs, not every such curve was filed as active; the % refers to the signal ratio)
Summary of the method: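 CRE-bla HEK293T cells were plated 18 h at 37 °C/5% CO2, pinned with compound in DMSO, then stimulated with NKH477 at 0.25 uM final for 3 h. LiveBLAzer B/G FRET substrate was added and plates incubated 2 h at room temperature.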

[17] = molecular target: Beta-2 adrenergic receptor (Homo sapiens) (UniProt P07550); experiment: Adrenergic beta2 receptor (ADRB2) small molecule antagonists, cell-based qHTS assay (AID 1963592); also: series mostly up to about 92 µM; nearly all actives have a fitted effect of over 50% in size
Chain of Beta-2 adrenergic receptor (Homo sapiens) (P07550 whole entry, looked up): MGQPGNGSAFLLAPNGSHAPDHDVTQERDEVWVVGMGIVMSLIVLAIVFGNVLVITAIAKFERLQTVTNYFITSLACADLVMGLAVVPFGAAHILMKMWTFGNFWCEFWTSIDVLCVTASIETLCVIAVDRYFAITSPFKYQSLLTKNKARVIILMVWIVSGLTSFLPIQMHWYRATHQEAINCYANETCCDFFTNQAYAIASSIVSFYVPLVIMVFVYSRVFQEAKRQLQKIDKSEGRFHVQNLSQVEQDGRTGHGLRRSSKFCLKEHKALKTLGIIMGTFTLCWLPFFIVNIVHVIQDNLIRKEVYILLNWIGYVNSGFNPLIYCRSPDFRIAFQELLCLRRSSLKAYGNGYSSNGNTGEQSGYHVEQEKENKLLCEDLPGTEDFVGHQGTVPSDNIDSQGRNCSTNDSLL
Summary of the method: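 Cells (CHO, stable ADRB2 overexpression) incubated 18-20hr at 37C; compounds added from DMSO; agonist mix (1nM isoproterenol, 100uM IBMX, 25uM Ro-20-1724) added; 0.5hr RT; d2-cAMP and anti-cAMP-cryptate added; 1hr RT; 665/615 nm read.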

[18] = molecular target: Beta-2 adrenergic receptor (Homo sapiens) (UniProt P07550); experiment: Adrenergic beta2 receptor (ADRB2) small molecule agonists, cell-based qHTS assay (AID 1963593);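 also: CHO cells stably overexpressing human ADRB2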
Summary of the method: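 CHO cells stably over-expressing ADRB2 were plated overnight at 37C, then dosed with compounds plus a stimulation mix containing 100uM IBMX and 25uM Ro-20-1724 for 0.5hr at room temperature. cAMP was measured by HTRF competition, 1hr.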

[19] = molecular target: D(2) dopamine receptor (Homo sapiens) (UniProt P14416); experiment: Dopamine D2 receptor (DRD2) small molecule agonists, cell-based qHTS assay (AID 1963594); also: nearly all actives have a fitted effect of over 35% in size
Chain of D(2) dopamine receptor (Homo sapiens) (P14416 whole entry, looked up): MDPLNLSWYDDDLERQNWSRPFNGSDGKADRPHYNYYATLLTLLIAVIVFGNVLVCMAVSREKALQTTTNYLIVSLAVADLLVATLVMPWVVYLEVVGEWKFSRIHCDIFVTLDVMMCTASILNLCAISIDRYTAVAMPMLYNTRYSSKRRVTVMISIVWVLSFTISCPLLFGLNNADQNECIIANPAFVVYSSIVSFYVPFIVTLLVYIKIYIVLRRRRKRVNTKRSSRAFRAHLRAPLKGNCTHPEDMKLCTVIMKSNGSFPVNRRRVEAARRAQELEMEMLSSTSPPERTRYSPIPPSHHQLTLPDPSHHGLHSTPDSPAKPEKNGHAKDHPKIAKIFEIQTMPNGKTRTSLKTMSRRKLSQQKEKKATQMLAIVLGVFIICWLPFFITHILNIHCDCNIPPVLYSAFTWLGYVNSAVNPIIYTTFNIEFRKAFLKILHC
Summary of the method: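 cAMP accumulation in DRD2-HEK293 cells measured by HTRF after 1 h detection; compounds added 10 min before NKH477 (200nM […]) forskolin-analogue stimulation, 30 min at room temperature, with Ro20-1724 present at 0.1 mM final.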

[20] = molecular target: D(2) dopamine receptor (Homo sapiens) (UniProt P14416); experiment: Dopamine D2 receptor (DRD2) small molecule antagonists, cell-based qHTS assay (AID 1963595; active = well fitted inhibition curve with a large enough effect in the signal ratio in the repeat runs, with a control signal flat; the % refers to the signal ratio)
Summary of the method: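 HTRF cAMP read-out at 665 and 620 nm emission (340 nm excitation). Antagonist mode: compounds were tested against 12 nM quinpirole in DRD2-HEK293 cells, with 200 nM NKH477 raising cAMP and 0.1 mM Ro20-1724 blocking its breakdown.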

Measured: Potency

OCCN1CCNCC1
inactive: all assays above

CC(C)CNCC(C)C
not listed: [14] | [18]
inactive: all other assays above

C=CCOCC(O)CO (configuration not stated)
not listed: [15]
inactive: all other assays above

COc1cccc(OC)c1C(=O)O
not listed: [13]
inactive: all other assays above

CCCCCCCCCCCC(=O)OCC(C)OC(=O)CCCCC(=O)O (configuration not stated)
not listed: [18]
inactive: all other assays above

CC(C)(c1ccccc1)c1ccc(Nc2ccc(C(C)(C)c3ccccc3)cc2)cc1
inactive: all assays above

c1ccsc1
inactive: all assays above

CC(=O)OC/C=C/c1ccccc1
inactive: all assays above

CCN(CC)CCNC(=O)c1ccc(NC(C)=O)cc1
not listed: [13] | [20]
inactive: all other assays above

C=C[Si](OC(=C)C)(OC(=C)C)OC(=C)C
not listed: [12] | [17] | [18]
inactive: all other assays above

CCCCC(=O)N(C)C
not listed: [18]
inactive: all other assays above

CC(=N\O)/C(C)=N/O
not listed: [15]
inactive: all other assays above

COc1ccc(COC(C)=O)cc1
not listed: [5] | [6] | [10]
inactive: all other assays above

CC(C=O)Cc1ccc(C(C)(C)C)cc1 (configuration not stated)
not listed: [8] | [13] | [19]
inactive: all other assays above
